Most compounds without a hit are left out; they make up all but 11% or so of the library.
Vaccinia mCherry: vaccinia inhibition (mCherry reporter); actives 0.63% (n = 310,000); Vaccinia virus mCherry reporter infection, fluorescence; Potency, µM (doses to about 36.5 µM), usual class: inhibitors; calls by dose curve; tested in A549 cells; also: nearly all actives have a fitted effect of over 35% in size
HCV inhibitor: inhibitors of hepatitis C virus infection | Huh7.5.1 HCVcc-Cre infection, luciferase reporter, 44 h | Potency, µM (series often up to 41.8 µM), usual class: inhibitors | actives 3.4% (n = 340,000) | AID 651820
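Luciferase read-out (15 sec integration) after a 15 min room-temperature substrate step quantifies HCVcc-Cre infection. Cells, 1,000 per well, had compound added 4 h post-plating, then virus at ~0.5 moi, and were cultured 44 h.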
NS1 function inh: blocks influenza NS1 protein function | AID 2326 | Potency, µM (top dose mostly 46.1 µM) | actives 0.4% (n = 270,000); calls by dose curve; also: actives are rising curves; nearly all actives have a fitted effect of over 50% in size
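In this qHTS, NS1 from influenza A is expressed in budding yeast, where it slows growth. Cells are switched from glucose to 2% galactose medium (pH 6.0, -URA), treated with compound, and growth recovery is read at OD600.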
Pf growth 48h: inhibits P. falciparum growth in the first generation, 48 h; AID 504832; actives 5.9% (n = 310,000); Potency, µM (highest dose often 28.7 µM), usual class: inhibitors; P. falciparum luciferase growth in erythrocytes, 48 h
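Luminescence readout; reporter = integrated firefly luciferase in P. falciparum. RBC culture at 2% hematocrit, 0.1% parasitemia final, 37 C/5% CO2; decreased signal taken as growth inhibition.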
Pf growth 96h: P. falciparum growth inhibition at 96 hours | P. falciparum luciferase reporter growth, 96 h | actives 6.9% (n = 320,000) | Potency, µM (doses to about 28.7 µM), actives largely listed as inhibitors
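Compounds incubated with erythrocytes infected by luciferase-expressing P. falciparum (2% hematocrit, 0.05% parasitemia final) for 96 hours, 37 C in 5% CO2. Growth inhibition scored as decreased luciferase luminescence.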
Vaccinia Venus: vaccinia inhibition (Venus reporter); Vaccinia virus Venus reporter expression, fluorescence; Potency, µM (doses to about 36.5 µM), hits mostly inhibitors; actives 0.46% (n = 330,000); calls by dose curve; tested in A549 cells; also: nearly all actives have a fitted effect of over 30% in size
A number is an active result; – = inactive; ? = inconclusive; · = not tested or not shown; [ ] = dose if it differs, or a comment. Unless noted, calls follow the shape of the dose curve; as a rule, active = well fitted inhibition curve with a large enough effect; inconclusive = small, poorly fitted or top-dose-only effect, or another doubt; inactive = no such curve, though single readings can be large or run the other way.

SMILES	Vaccinia mCherry	HCV inhibitor	NS1 function inh	Pf growth 48h	Pf growth 96h	Vaccinia Venus
COc1ccc(/C=C2\SC(=S)N(CCCC(=O)N3CCOCC3)C2=O)cc1OC	–	–	–	–	–	–
O=C(CSc1nc2[nH]ncc2c(=O)n1-c1ccccc1Br)NCc1ccco1	·	–	?	11.7µM	–	·
Clc1cccc(CNc2nc(-c3cccnc3)nc3ccccc23)c1	?	?	–	?	?	?
CCOc1cc(CNc2ccccc2)cc(Br)c1OCC(=O)NC(C)(C)C	?	13µM	–	?	9.3µM	?
CCOC(=O)c1nn(-c2cccc(OC)c2)c2nc(CC)c(C#N)c(=O)n12	–	–	–	?	?	–
Cc1ccc(OCC(=O)Nc2ccccc2C(N)=O)cc1	–	–	–	–	?	–
CC(C)C(CCNC1CCN(C)CC1)c1ccc(Cl)cc1 (stereo not given)	·	1.4µM	–	–[0.00184 µM]	?	·
CN(C(=O)c1ccc(NC(=O)Cc2ccc(NC(=O)C3CCN(C(=O)c4ccccc4)CC3)cc2)cc1)C1CC1	–	–	·	?	6.6µM	–
COC(=O)CNC(c1ccccc1)c1cc(Br)ccc1N (stereo not given)	–	–	–	–	–	–
CCCN(C)CCCOc1cc2nc(N3CCCN(C)CC3)nc(NC3CCN(C)CC3)c2cc1OC	?	·	·	·	·	13µM
Cc1ccccc1-n1c(SCc2cccc(F)c2)nc2[nH]ncc2c1=O	–	–	–	?	?	–
CCOc1ccc(NC(=O)CCN2C(=O)C3CCCCC3C2=O)cc1OCC (stereo not given)	–	–	·	–	–	–
Cc1nc(NCc2ccccn2)c2ccccc2n1	?	10µM	–	–	–	–
CCC(=O)Nc1cc(C(C)(C)C)ccc1C(C)=O	–	10µM	–	–	–	–
CCOC(=O)CN1C(=O)CC(C[C@@H](O)C2C[C@@H](C)C[C@H](C)C2=O)CC1=O (stereo not given in full)	–	·	·	·	·	–
COc1cc(C(=O)N[C@H](C(=O)NC2CCCCCC2)C(C)C)cc(OC)c1OC	–	–	–	·	12µM	–
CC(C)C(CCNCc1ccccn1)c1ccc(Cl)cc1 (stereo not given)	–	?	–	?	?	–
CC(C)[C@H](Nc1ccc(S(=O)(=O)N2CCOCC2)cc1[N+](=O)[O-])C(=O)OCC(=O)N(C(C)C)C(C)C	–	?	–	?	5.2µM	–
O=C(O)CCC(=O)Nc1ccc(N=Nc2ccccc2)cc1	–	–	·	–	–	–
COc1ccc(N2CCN(C(=O)CCc3cc(OC)c(OC)c(OC)c3)CC2)cc1	·	–	–	–	?	·
COCCn1c(C)cc(C2=NNC(=Nc3ccccc3F)SC2)c1C	–	–	–	·	3.7µM	–
CC(NC(=O)Nc1ccccn1)N1C(=O)C2C3C=CC(C3)C2C1=O (stereo not given)	–	–	–	–	?	–
COc1ccc(Cn2nnc3c(C)n[nH]c(=O)c32)cc1	–	–	–	–	?	–
Cc1ccc(NC(=O)O/N=C/c2ccc(Br)cc2)cc1	–	–	–	–	–	–
Cn1ccnc1Sc1cc(Cl)ccc1[N+](=O)[O-]	–	–	·	–[5.75 µM]	–	–
SMILES	Vaccinia mCherry	HCV inhibitor	NS1 function inh	Pf growth 48h	Pf growth 96h	Vaccinia Venus
c1ccc(CNCCCNCCCCNCCCNCc2ccccc2)cc1	12.6µM	?	·	·	·	12.6µM
CCCOC(=O)C1C2C=CC(C2)C1C(=O)OCC(=O)c1ccccc1 (stereo not given)	·	–	–	·	–	·
COc1ccc([C@H]2CC(=O)C=C(c3ccc(Oc4ccccc4)cc3)C2)cc1OC	?	5.6µM	·	?	?	?
CCOc1cc(CNS(=O)(=O)c2ccc3c(c2)C(C)(C)C(=O)N3)cc(OCC)c1OCC	–	·	·	·	·	–
O=C(CC1(O)C(=O)N(CCc2ccccc2)c2ccccc21)c1ccco1 (stereo not given)	–	–	–	–	–	–
O=c1c2ccccc2oc2cc(-c3ccc4cc[nH]c4c3)ccc12	–	–	·	·	·	?
CCOc1cc(CNc2ccc(OC)cc2)cc(Br)c1OCC(=O)NC(C)(C)C	–	–	–	?	9.3µM	?
CCCCCSc1nc2sc3c(c2c(=O)n1-c1ccc(OC)cc1)CCN(C(C)=O)C3	–	·	·	·	·	–
CC1CCCN(C(=O)c2ccc3c(=O)n(Cc4ccc5c(c4)OCO5)c(=S)[nH]c3c2)C1 (stereo not given)	·	?	–	–	7.38µM	·
COc1ccc(-c2cc(OC(=O)c3ccc(F)cc3)c3c(C)oc(C)c3c(=O)c2)cc1OC	–	·	·	·	·	–
O=C(CCCN1C(=O)C(c2ccccc2)Oc2cccnc21)NCc1ccccc1F (stereo not given)	·	–	–	?	2.1µM	·
Cc1c(Cc2ccc3c(c2)OCO3)sc(NC(=O)c2ccc3ccccc3c2)c1C(N)=O	–	?	–	–	–	–
CCSc1nc2ccccc2n1C(=O)/C=C/c1ccc(OC)c(OC)c1	28µM	?	–	–	–	?
Cc1ccc(NC(=O)CNC(c2ccccc2)c2ccccc2)c(F)c1	·	–	–	–	?	·
Cc1ccnc2c1ccc1ccccc12	–	–	–	–	–	–
CSc1nccc(Oc2cncc(Cl)c2)n1	–	–	–	–	–	–
Cc1ccc(N2C(=O)NC(=O)C(CCc3ccccn3)(Cc3cccc(Cl)c3Cl)C2=O)cc1 (stereo not given)	–	–	–	–	2.33µM	–
COc1ccc(Cl)cc1NC(=O)CNC(c1ccccc1)c1ccccc1	–	?	–	?	1.65µM	–
N#Cc1c(NC(=O)CSc2ncnc3sccc23)oc(-c2ccco2)c1-c1ccco1	–	–	–	·	2.3µM	–

Screening data as filed in PubChem BioAssay.
